# Calls of active or inactive are those of the source.
# Columns and labels:
# [1] = adipocyte viability effects, profiling panel, cell-based, 3T3-L1 adipocytes, calcein-AM fluorescence, 48 h, basal (AID 1163); settings: 3T3-L1 adipocytes viability, higher = more signal
# [2] = HepG2 cell viability effects, profiling panel, calcein-AM fluorescence, 48 h, basal (AID 1164); settings: higher = more signal
# [3] = MM1S cell viability effects, profiling panel, calcein-AM fluorescence, 48 h, basal (AID 1165); settings: higher = more signal;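 note: viability of MM1S multiple myeloma cells under basal unstimulated conditions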
# [4] = basal RPMI8226 viability, no added stimulus, profiling panel, cell-based, calcein-AM fluorescence, 48 h, PK04 Diversity Set (AID 1166); settings: RPMI8226 myeloma viability, higher = more signal;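 note: cells grown under basal conditions without added stimulus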
# [5] = basal HepG2 mitochondrial membrane potential changes, profiling panel, cell-based, JC-1 fluorescence, 24 h, 100 nL compound (AID 1167); settings: higher = more signal
# [6] = basal 3T3-L1 adipocyte mitochondrial potential changes, profiling panel, cell-based, JC-1 fluorescence, 3T3-L1 adipocytes, 24 h, 100 nL compound (AID 1168); settings: JC-1 mitochondrial fluorescence, higher = more signal, called active from +8 up or from −8 down
# [7] = basal RPMI8226 mitochondrial membrane potential changes, profiling panel, cell-based, JC-1 fluorescence, 24 h, 100 nL compound (AID 1169); settings: RPMI8226 myeloma, JC-1 mitochondrial potential fluorescence, higher = more signal
# [8] = basal MM1S mitochondrial membrane potential changes, profiling panel, cell-based, JC-1 fluorescence, 24 h, 100 nL compound (AID 1170); settings: higher = more signal
# [9] = A549 lung cancer cell viability effects, profiling panel, resazurin fluorescence, 24 h, PK04 Diversity Set (AID 1171); settings: higher = more signal, called active from +8 up or from −8 down
# [10] = HepG2 liver cancer cell viability effects, profiling panel, resazurin fluorescence, 24 h, PK04 Diversity Set (AID 1172); settings: higher = more signal
# [11] = basal S. cerevisiae growth modulation, no modifier, primary screen, OD600, strain BY4716, 24 h, basal condition (AID 1173); settings: OD600, 24 h, higher = more signal, called active from +8 up or from −8 down
# [12] = MM1S myeloma cell viability, profiling panel, resazurin fluorescence, basal, 24 h, PK04 Diversity Set (AID 1174); settings: higher = more signal, called active from +8 up or from −8 down;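 note: MM1S multiple myeloma cell line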
# [13] = biological target: Dihydroorotate dehydrogenase (quinone), mitochondrial (Plasmodium falciparum (isolate 3D7)) (UniProt Q08210); assay: PfDHODH enzyme inhibitors, primary screen, biochemical, C-terminal His tag, absorbance 600 nm (AID 1175); settings: DCIP absorbance 600 nm, higher = more signal, called active from +8 up or from −8 down;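 note: recombinant parasite enzyme with a five histidine tag at its C terminus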
# [14] = S. cerevisiae RM11-1a growth modifiers, primary screen, strain RM11-1a, OD600, basal, 24 h (AID 1177); settings: OD600, 24 h, higher = more signal, called active from +8 up or from −8 down;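 note: cultures grown under basal conditions with no added stressor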
# [15] = E. coli acrAB mutant growth effects, primary screen, E. coli filamentation inducers, strain DRC39, OD650, 24 h (AID 1178); settings: higher = more signal, called active from +8 up or from −8 down;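 note: growth measured as culture turbidity by optical density at 650 nm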
# [16] = E. coli acrAB mutant growth effects, primary screen, E. coli filamentation inducers, strain DRC39, OD650, 48 h (AID 1179);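 note: screen aims at cell division blockers that make cells filament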; settings: E. coli DRC39 delta-acrAB growth, higher = more signal, called active from +8 up or from −8 down
# [17] = RPMI8226 myeloma cell viability, profiling panel, resazurin fluorescence, basal, 24 h, PK04 Diversity Set (AID 1180); settings: higher = more signal;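 note: RPMI8826 multiple myeloma cell line at 5000 cells per well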
# [18] = biological target: E3 ubiquitin-protein ligase XIAP (Homo sapiens) (UniProt P98170); assay: XIAP binders, primary screen, biophysical, small-molecule microarray, fluorescence 635 nm (AID 1181); settings: small-molecule microarray binding, higher = more signal;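 note: score merges 667 nm emission and signal to noise over triplicate slides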
# [19] = tested on: XIP peptide (Xip251-270) binding; assay: small-molecule binders of XIP peptide, primary screen, biochemical, small-molecule microarray, fluorescence 635/667 nm, 0.1 µg/mL protein (AID 1182); settings: fluorescent protein binding, 635 nm, higher = more signal, called active from +8 up or from −8 down
# XIP peptide (Xip251-270) = assay: small-molecule binders of XIP peptide, primary screen, biochemical, small-molecule microarray, fluorescence 635/667 nm, 0.5 µg/mL protein (AID 1183); settings: small-molecule microarray binding, fluorescence 635 nm; higher = more signal
# Chain of E3 ubiquitin-protein ligase XIAP (Homo sapiens) (P98170 whole entry, looked up): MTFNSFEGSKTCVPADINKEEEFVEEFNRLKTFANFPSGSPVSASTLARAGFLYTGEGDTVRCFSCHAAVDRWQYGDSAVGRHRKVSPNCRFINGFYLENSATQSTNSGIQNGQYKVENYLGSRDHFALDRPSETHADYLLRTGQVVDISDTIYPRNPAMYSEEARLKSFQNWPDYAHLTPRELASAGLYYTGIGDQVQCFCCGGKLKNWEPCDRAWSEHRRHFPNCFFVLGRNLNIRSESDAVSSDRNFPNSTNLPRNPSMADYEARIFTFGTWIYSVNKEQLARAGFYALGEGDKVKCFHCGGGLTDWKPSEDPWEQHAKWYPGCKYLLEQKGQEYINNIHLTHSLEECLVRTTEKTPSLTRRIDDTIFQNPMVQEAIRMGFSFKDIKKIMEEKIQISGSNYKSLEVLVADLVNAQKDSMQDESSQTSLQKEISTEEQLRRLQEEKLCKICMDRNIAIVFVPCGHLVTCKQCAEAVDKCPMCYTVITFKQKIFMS
# Chain of Dihydroorotate dehydrogenase (quinone), mitochondrial (Plasmodium falciparum (isolate 3D7)) (Q08210 whole entry, looked up): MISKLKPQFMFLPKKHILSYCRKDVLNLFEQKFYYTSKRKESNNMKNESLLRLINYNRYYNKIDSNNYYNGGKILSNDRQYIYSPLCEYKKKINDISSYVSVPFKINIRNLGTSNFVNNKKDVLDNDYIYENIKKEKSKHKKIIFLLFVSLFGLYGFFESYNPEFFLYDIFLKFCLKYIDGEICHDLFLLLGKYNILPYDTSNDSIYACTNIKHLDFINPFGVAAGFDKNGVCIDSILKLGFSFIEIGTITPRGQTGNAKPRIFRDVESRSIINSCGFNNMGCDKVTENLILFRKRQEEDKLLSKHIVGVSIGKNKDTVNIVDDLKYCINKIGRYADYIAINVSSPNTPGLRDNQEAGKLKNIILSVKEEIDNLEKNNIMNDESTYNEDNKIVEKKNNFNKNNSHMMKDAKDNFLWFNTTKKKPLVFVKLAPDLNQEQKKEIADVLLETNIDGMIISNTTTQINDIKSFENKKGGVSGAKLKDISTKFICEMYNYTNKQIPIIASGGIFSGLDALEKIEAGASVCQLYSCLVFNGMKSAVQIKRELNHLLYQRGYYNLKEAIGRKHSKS
Structure (SMILES),z-score [1],z-score [2],z-score [3],z-score [4],z-score [5],z-score [6],z-score [7],z-score [8],z-score [9],z-score [10],z-score [11],z-score [12],composite z-score [13],z-score [14],z-score [15],z-score [16],z-score [17],composite z-score [18],composite z-score [19],composite z-score (XIP peptide (Xip251-270))
CCN(CC)c1ccc(N2CC=CC34O[C@@H]5C=CCOC(=O)[C@@H]5[C@H]3C(=O)N(C(CO)C(C)C)[C@@H]4C2=O)cc1 (stereo not given in full),0.471,0.121,-0.413,-0.201,0.296,0.688 (inactive),1.08,0.728,0.461 (inactive),0.492,0.0588 (inactive),0.913 (inactive),0.764 (inactive),1.24 (inactive),1.21 (inactive),1.09 (inactive),0.687,0.0139,-0.0795 (inactive),-0.51
C=CCNC(=O)[C@H]1[C@@H]2C(=O)O[C@@H](c3ccccc3)[C@@H](c3ccccc3)N2[C@@H](c2ccc(OCCO)cc2)[C@]12C(=O)Nc1ccc(C#CCCO)cc12,2.12,1.05,0.416,0.364,0.355,0.815 (inactive),-0.307,0.128,0.865 (inactive),-0.0836,-0.0378 (inactive),0.806 (inactive),0.0436 (inactive),1.25 (inactive),0.645 (inactive),0.499 (inactive),1.28,-0.0371,0.331 (inactive),0.81
O=C(NC1CC1)[C@@H]1c2ccccc2C(=O)N(Cc2ccccc2C(F)(F)F)[C@H]1c1ccc(CO)cc1,1.59,0.0356,-0.124,0.702,1.26,0.387 (inactive),-0.0417,0.65,1.99 (inactive),0.187,-0.844 (inactive),1.55 (inactive),0.209 (inactive),-0.615 (inactive),0.487 (inactive),-0.152 (inactive),1.98,-0.0848,0.62 (inactive),0.618
O=C(NO)[C@]1(Cc2ccccc2)N=C(c2ccc(OCCCO)cc2)O[C@@H]1c1ccccc1,1.33,1.18,1.87,-0.459,1.59,1.3 (inactive),-0.737,1.02,1.02 (inactive),1.47,-2.78 (inactive),1.41 (inactive),0.461 (inactive),-4.43 (inactive),2.26 (inactive),2.18 (inactive),0.963,0.0402,-0.592 (inactive),-1.32
COc1ccc([Si](C)(C)[C@H]2[C@H](CC(=O)N(CCO)Cc3ccccc3)O[C@@]3(C(=O)N(Cc4ccc(N5CCOC5=O)cc4)c4ccccc43)[C@@H]2C)cc1,1.17,-0.721,-0.931,0.17,1.51,0.647 (inactive),-1.19,0.188,-1.36 (inactive),-0.292,-0.693 (inactive),-1.98 (inactive),0.374 (inactive),2.73 (inactive),1.42 (inactive),1.29 (inactive),-2.8,0.144,1.01 (inactive),0.631
COc1ccc(CCNC(=O)[C@@]2(Sc3ccc(C)cc3)CC(=O)N(Cc3ccccc3)[C@@H]2c2ccc(CO)cc2I)cc1,1.14,-0.46,-1.78,-2.05,1.17,0.0695 (inactive),-0.861,-1.3,1.28 (inactive),0.278,-1.92 (inactive),-2.26 (inactive),0.341 (inactive),0.893 (inactive),0.361 (inactive),-0.0855 (inactive),-1.5,0.0623,-0.281 (inactive),-0.0462
COc1ccc([Si](C)(C)[C@@H]2[C@@H](CCn3cc([C@H](O)c4ccccc4)nn3)O[C@]3(C(=O)N(C)c4c(Br)cc(C)cc43)[C@H]2C)cc1,1.49,-4.5,-2.72,-4.42,-1.11,2.39 (inactive),-1.06,-1.2,-2.49 (inactive),-3.66,-1.39 (inactive),-8.35 (active),-0.973 (inactive),-2.42 (inactive),2.5 (inactive),2.83 (inactive),-6.23,0.382,0.512 (inactive),0.202
CC1CC/C=C\[C@H]2OC34C=CCN(C(C)C)C(=O)[C@H]3N(C(CO)C(C)C)C(=O)[C@@H]4C2C(=O)O1 (stereo not given in full),0.252,-0.0224,1.4,0.652,0.686,1.39 (inactive),-0.723,1.62,0.351 (inactive),0.788,-0.718 (inactive),1.15 (inactive),-1.87 (inactive),-0.488 (inactive),1.36 (inactive),1.46 (inactive),0.838,-0.194,0.0648 (inactive),-1.15
CO[C@H]1O[C@H](CO)[C@@H](OC(=O)Nc2ccccc2)[C@H](OC(=O)Nc2ccccc2-c2ccccc2)[C@@H]1OC(=O)Nc1ccccc1-c1ccccc1,0.195,-1.35,-1.09,-1.33,-0.629,2.01 (inactive),-0.947,0.15,-2.22 (inactive),-0.342,-0.954 (inactive),-1.15 (inactive),-1.33 (inactive),2.16 (inactive),-0.233 (inactive),-0.3 (inactive),-0.447,-0.0988,1.7 (inactive),0.868
CCCCCN1CC=CC23O[C@@H]4/C=C\CCC(C)OC(=O)C4[C@H]2C(=O)N(CCCO)[C@@H]3C1=O (stereo not given in full),1.42,0.495,-1.25,0.279,0.197,0.399 (inactive),0.318,0.962,0.427 (inactive),0.605,-1.26 (inactive),1.5 (inactive),0.564 (inactive),-0.599 (inactive),1.54 (inactive),1.11 (inactive),1.4,-0.0351,0.156 (inactive),-0.827
O=C(NCC(F)(F)F)[C@@H]1c2ccccc2C(=O)N(C2Cc3ccccc3C2)[C@H]1c1ccc(CO)cc1,0.752,-0.016,0.557,-1.11,3.1,0.676 (inactive),0.0903,-0.0546,1.05 (inactive),0.983,-1.06 (inactive),1.49 (inactive),-1.16 (inactive),-0.763 (inactive),0.46 (inactive),0.249 (inactive),1.61,-0.22,-0.729 (inactive),-1.33
C=CC[C@@]1(C(=O)NCc2ccccc2)N=C(c2ccc(OCCCO)cc2)O[C@@H]1c1ccccc1,0.791,-1.01,-2.93,-4.46,0.0411,1.84 (inactive),-1.23,0.199,0.0074 (inactive),0.547,-2.16 (inactive),-0.47 (inactive),-0.904 (inactive),-1.23 (inactive),0.254 (inactive),-0.124 (inactive),-1.48,1.49,0.624 (inactive),0.784
O=C1c2ccccc2C(=O)c2cc([C@H]3Oc4ccccc4S(=O)(=O)N4CCC[C@@H]34)ccc21,1.07,0.158,-2.6,0.558,2.04,0.282 (inactive),0.103,-0.752,0.623 (inactive),1.62,-2.8 (inactive),0.566 (inactive),0.342 (inactive),-1.5 (inactive),2.89 (inactive),1.21 (inactive),0.476,0.0374,-1.15 (inactive),-1.82
COC(=O)c1c(CC[C@@H](CO)NC(=O)Nc2ccc(OC)cc2)oc(C(=O)Cc2ccccc2)c1C(=O)OC,1.01,-0.255,-0.581,0.141,-0.115,0.695 (inactive),-0.204,0.212,0.367 (inactive),-0.325,-2.3 (inactive),0.955 (inactive),-1.09 (inactive),1.22 (inactive),1.46 (inactive),0.987 (inactive),0.173,-0.0525,0.684 (inactive),0.678
